40 targets from the supplement of paper PMC12819154, “High-throughput peptide-centric local stability assay extends protein–ligand identification to membrane proteins, tissues and bacteria” (Nature Structural & Molecular Biology, 2025) can be followed below.

Sequence of UniProt Q9Y6R4 (Q9Y6R4 whole entry): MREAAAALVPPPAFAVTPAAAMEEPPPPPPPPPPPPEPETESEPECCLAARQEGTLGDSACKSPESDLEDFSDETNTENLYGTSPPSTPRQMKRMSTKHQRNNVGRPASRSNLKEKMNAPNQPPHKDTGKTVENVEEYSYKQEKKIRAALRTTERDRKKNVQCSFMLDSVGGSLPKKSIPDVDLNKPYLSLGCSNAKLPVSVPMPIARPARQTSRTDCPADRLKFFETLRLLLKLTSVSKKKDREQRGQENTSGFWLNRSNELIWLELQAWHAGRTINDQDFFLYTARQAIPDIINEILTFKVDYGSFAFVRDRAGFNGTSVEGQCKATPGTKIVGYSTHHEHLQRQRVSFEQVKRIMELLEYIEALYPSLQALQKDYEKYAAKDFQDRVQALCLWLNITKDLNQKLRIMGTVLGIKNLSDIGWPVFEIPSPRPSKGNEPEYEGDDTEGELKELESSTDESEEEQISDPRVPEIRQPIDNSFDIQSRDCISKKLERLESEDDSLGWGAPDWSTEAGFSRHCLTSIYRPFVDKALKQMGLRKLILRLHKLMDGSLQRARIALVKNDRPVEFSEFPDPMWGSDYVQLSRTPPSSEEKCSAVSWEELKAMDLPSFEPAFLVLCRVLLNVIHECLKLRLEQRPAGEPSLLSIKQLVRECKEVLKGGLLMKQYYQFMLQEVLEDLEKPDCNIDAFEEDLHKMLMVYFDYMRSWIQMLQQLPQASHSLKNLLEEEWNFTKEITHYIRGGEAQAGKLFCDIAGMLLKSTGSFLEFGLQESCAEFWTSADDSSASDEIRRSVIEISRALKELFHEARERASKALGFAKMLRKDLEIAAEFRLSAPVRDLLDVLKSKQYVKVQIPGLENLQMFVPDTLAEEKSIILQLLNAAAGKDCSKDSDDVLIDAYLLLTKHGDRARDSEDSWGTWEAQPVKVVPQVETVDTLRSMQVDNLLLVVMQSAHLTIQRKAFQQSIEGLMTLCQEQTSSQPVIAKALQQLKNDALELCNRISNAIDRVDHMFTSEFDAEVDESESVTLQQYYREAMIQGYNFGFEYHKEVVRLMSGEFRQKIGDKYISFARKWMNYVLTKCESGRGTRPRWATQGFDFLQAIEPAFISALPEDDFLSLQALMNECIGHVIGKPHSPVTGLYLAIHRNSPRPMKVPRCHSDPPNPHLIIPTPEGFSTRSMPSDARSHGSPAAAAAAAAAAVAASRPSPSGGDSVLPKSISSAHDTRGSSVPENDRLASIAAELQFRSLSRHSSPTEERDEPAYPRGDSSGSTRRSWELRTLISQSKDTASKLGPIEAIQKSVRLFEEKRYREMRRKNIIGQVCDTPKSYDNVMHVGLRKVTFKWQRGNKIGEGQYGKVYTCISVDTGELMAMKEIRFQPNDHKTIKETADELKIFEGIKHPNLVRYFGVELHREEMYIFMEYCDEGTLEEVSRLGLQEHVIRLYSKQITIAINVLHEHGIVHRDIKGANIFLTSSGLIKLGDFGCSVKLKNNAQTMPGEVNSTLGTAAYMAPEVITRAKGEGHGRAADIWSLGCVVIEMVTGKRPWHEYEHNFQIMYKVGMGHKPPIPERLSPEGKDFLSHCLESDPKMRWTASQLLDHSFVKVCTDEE
Sequence of UniProt P06737 (P06737 whole entry): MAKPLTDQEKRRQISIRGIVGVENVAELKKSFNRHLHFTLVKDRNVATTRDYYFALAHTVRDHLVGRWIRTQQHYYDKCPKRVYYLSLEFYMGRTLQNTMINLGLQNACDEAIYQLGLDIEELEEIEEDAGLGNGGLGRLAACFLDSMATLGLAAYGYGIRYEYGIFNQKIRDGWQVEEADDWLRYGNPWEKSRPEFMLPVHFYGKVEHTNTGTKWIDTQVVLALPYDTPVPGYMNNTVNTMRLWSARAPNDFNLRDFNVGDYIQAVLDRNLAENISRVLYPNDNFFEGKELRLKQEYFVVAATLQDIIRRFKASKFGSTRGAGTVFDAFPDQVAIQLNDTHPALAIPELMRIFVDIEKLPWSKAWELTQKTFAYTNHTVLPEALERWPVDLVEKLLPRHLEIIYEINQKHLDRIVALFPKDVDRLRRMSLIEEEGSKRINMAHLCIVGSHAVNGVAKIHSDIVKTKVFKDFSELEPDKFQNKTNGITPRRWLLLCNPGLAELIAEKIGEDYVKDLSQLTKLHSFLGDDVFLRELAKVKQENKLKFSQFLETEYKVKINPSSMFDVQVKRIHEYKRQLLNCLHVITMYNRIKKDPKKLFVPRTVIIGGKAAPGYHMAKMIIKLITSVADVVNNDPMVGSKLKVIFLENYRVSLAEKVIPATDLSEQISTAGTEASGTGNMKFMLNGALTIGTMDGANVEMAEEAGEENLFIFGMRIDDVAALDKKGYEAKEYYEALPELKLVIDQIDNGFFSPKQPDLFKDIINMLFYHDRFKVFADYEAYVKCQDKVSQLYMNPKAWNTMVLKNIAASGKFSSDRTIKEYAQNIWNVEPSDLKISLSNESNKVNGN
Sequence of UniProt Q13418 (Q13418 whole entry): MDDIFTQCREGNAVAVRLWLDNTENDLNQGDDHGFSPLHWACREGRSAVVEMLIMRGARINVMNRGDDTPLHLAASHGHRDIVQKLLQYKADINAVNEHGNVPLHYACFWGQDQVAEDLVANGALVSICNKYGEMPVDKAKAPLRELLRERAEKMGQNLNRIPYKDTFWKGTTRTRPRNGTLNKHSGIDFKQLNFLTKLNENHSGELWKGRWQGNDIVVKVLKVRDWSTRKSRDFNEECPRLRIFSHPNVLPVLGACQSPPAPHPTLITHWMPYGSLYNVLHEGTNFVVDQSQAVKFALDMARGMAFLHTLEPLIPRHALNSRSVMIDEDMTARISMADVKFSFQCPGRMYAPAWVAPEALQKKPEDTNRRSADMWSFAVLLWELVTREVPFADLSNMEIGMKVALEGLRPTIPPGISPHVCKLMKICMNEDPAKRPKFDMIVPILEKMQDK
Sequence of UniProt P42684 (P42684 whole entry): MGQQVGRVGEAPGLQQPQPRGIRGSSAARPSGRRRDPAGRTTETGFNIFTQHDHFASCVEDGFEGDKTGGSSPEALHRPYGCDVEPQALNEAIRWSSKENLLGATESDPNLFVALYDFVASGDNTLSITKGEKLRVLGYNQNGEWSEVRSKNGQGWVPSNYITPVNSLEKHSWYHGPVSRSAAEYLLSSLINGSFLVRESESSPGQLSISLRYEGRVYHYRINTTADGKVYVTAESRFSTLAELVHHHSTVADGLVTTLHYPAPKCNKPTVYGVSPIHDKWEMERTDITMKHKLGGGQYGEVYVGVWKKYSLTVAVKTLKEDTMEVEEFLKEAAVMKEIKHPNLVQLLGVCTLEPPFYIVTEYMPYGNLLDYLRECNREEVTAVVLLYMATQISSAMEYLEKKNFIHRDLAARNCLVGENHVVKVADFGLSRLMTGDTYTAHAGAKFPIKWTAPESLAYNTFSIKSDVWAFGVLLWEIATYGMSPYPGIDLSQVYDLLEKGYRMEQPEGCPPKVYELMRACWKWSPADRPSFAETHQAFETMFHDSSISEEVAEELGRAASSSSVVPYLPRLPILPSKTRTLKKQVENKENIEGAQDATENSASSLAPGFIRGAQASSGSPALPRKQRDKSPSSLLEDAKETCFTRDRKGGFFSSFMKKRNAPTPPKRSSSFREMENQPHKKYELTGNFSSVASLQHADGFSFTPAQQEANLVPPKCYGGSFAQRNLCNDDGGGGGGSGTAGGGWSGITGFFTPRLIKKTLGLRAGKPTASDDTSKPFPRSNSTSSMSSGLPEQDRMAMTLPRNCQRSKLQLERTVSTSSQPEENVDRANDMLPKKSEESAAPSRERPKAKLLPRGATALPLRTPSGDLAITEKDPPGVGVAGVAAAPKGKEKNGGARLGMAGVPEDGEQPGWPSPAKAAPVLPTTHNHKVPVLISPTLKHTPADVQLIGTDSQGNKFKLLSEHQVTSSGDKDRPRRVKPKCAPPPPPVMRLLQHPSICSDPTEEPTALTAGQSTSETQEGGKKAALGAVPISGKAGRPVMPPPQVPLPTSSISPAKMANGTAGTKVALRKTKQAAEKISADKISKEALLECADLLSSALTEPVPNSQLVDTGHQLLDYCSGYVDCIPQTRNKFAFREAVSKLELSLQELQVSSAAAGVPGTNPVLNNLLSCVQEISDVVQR
Sequence of UniProt Q13188 (Q13188 whole entry): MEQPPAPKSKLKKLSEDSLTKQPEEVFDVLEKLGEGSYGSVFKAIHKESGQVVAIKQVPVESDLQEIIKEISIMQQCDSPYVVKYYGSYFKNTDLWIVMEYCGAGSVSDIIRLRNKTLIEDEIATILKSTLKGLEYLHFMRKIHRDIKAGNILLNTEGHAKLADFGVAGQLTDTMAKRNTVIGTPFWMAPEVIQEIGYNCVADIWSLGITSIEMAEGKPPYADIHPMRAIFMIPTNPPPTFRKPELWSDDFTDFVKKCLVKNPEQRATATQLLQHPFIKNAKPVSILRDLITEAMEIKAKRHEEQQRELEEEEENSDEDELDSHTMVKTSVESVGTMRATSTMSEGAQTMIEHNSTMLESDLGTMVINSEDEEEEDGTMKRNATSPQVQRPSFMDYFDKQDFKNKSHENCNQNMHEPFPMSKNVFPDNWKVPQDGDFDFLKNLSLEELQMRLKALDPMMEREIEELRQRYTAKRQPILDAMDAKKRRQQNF
Sequence of UniProt P55263 (P55263 whole entry, looked up): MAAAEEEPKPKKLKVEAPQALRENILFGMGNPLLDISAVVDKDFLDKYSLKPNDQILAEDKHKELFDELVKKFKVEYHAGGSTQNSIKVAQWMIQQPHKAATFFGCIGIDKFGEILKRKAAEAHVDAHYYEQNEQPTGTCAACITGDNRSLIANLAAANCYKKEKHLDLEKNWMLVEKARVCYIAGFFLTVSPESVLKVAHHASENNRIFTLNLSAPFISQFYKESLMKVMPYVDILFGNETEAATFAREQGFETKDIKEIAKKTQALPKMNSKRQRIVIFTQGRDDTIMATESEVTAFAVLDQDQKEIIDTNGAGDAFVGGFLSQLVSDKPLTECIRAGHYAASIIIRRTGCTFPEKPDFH

Compound in this assay: Cc1nc(Nc2ncc(C(=O)Nc3c(C)cccc3Cl)s2)cc(N2CCN(CCO)CC2)n1 [dasatinib]
Put plainly: log2 fold change of tryptic peptide abundance, ligand vs vehicle (limited proteolysis) (log2 ratio); higher = more trypsin-susceptible (destabilized). Particulars: ligand concentration: 5 uM; sample: K562 cleared lysate.
For “UniProt Q13043 (peptide sequence: ATATQLLQHPFVR, peptide start residue: 270)”, the log2 fold change was -0.627.

Consider “UniProt P36507 (peptide sequence: KLEELELDEQQKK, peptide start residue: 40)”, for which the log2 fold change was found to be 0.445. The value for “PAK2 (peptide sequence: LLQTSNITK, peptide start residue: 105) (UniProt Q13177)” was 0.206; that for “UniProt Q9Y2U5 (peptide sequence: LLGQGAFGR, peptide start residue: 361)” was -0.631.

For the target “GAK (peptide sequence: AIIQEVCFMK, peptide start residue: 81) (UniProt O14976)”, the log2 fold change was -2.44. With “MAP3K4 (peptide sequence: LGDFGCSVK, peptide start residue: 1479) (UniProt Q9Y6R4)” the figure was -1.67; with “UniProt Q02750 (peptide sequence: SYMSPER, peptide start residue: 228)”, 1.37; with “MAP4K3 (peptide sequence: RNPQEDFELIQR, peptide start residue: 10) (UniProt Q8IVH8)”, -1.06. For “ABHD4 (peptide sequence: VAGPWGPGLVQR, peptide start residue: 209) (UniProt Q8TB40)”, the log2 fold change was 0.933.

“PYGL (peptide sequence: NLAENISR, peptide start residue: 271) (UniProt P06737)”: the log2 fold change is -0.422. “ILK (peptide sequence: DFNEECPR, peptide start residue: 234) (UniProt Q13418)”: the log2 fold change turned out to be 0.893.

Consider “ULK3 (peptide sequence: VIELPLRPLLSR, peptide start residue: 230) (UniProt Q6PHR2)”, for which the log2 fold change is -0.336. The value for “ADK (peptide sequence: TGCTFPEKPDFH, peptide start residue: 351) (UniProt P55263)” was -0.858. The value for “FECH (peptide sequence: LFLDRDLMTLPIQNK, peptide start residue: 92) (UniProt P22830)” was -0.278; that for “MAP4K5 (peptide sequence: LLTHTFVAQPGLSR, peptide start residue: 271) (UniProt Q9Y4K4)” was -0.838; that for “TAOK2 (peptide sequence: ELDNLQYR, peptide start residue: 299) (UniProt Q9UL54)” was 0.422. With “LIMK2 (peptide sequence: GFFGQAIK, peptide start residue: 340) (UniProt P53671)” the figure was -1.19; with “PYGB (peptide sequence: GLAGLGDVAEVR, peptide start residue: 18) (UniProt P11216)”, -0.49.

On to “TNIK (peptide sequence: NHSQRPATEQLMK, peptide start residue: 273) (UniProt Q9UKE5)”, for which the log2 fold change is -0.606. The value for “UniProt Q16513 (peptide sequence: IFETVNSVR, peptide start residue: 708)” was 0.751; that for “JAK1 (peptide sequence: NVLVESEHQVK, peptide start residue: 1008) (UniProt P23458)” was -1.51. The value for “AASDHPPT (peptide sequence: IGQFVFAR, peptide start residue: 48) (UniProt Q9NRN7)” was -0.547; that for “UniProt Q8N4C8 (peptide sequence: NIATYYGAFIK, peptide start residue: 81)” was -0.397; that for “MAPK14 (peptide sequence: DLLIDEWK, peptide start residue: 331) (UniProt Q16539)” was -1.32. With “SYK (peptide sequence: GSEVTAMLEKGER, peptide start residue: 578) (UniProt P43405)” the figure was -0.709; with “UniProt Q16512 (peptide sequence: VLLSEFRPSGELFAIK, peptide start residue: 629)”, 1.18.

For the target “UniProt Q13163 (peptide sequence: DVKPSNMLVNTR, peptide start residue: 283)”, the log2 fold change was determined as 1.77.

Turning to “UniProt P07947 (peptide sequence: LTTVCPTVKPQTQGLAK, peptide start residue: 251)”, the log2 fold change is 2.59. For the target “ARAF (peptide sequence: RLLSDCLK, peptide start residue: 544) (UniProt P10398)”, the log2 fold change was determined as 0.619. On to “TYK2 (peptide sequence: EITQLSHLGQGTR, peptide start residue: 588) (UniProt P29597)”, for which the log2 fold change is -1.29. The value for “MAPK11 (peptide sequence: ILDFGLAR, peptide start residue: 167) (UniProt Q15759)” was -0.259; that for “TEC (peptide sequence: GCLLNFLR, peptide start residue: 448) (UniProt P42680)” was -2.98. With “UniProt Q13188 (peptide sequence: AGNILLNTEGHAK, peptide start residue: 152)” the figure was -0.627; with “Jak2 (peptide sequence: VLPQDKEYYK, peptide start residue: 1000) (UniProt O60674)”, -0.993. The value for “PPAT (peptide sequence: TFIQPNMR, peptide start residue: 356) (UniProt Q06203)” was -0.503; that for “UniProt Q8NI60 (peptide sequence: VALLDFGATR, peptide start residue: 503)” was -0.968. As for “ABL2 (peptide sequence: NCLVGENHVVK, peptide start residue: 414) (UniProt P42684)”, the log2 fold change was -2.95. With “TNK1 (peptide sequence: VADFGLVRPLGGAR, peptide start residue: 261) (UniProt Q13470)” the figure was -0.538.

With “UniProt Q9Y2K2 (peptide sequence: IGYYEIDR, peptide start residue: 63)”, the log2 fold change was -1.83. The value for “RIPK2 (peptide sequence: KTEYPDVAWPLR, peptide start residue: 110) (UniProt O43353)” was -1.34.
